Screening data from PubChem BioAssay.
CHX counter: Cycloheximide Counterscreen for Small Molecule Inhibitors of Shiga Toxin; cell reporter, cycloheximide protein synthesis inhibition counterscreen; max response, %; actives 12% (n = 300,000); AID 2314, 2010; in the data active = max response mostly above about 13%, no sharp cut-off; inactive = mostly below about 14%; also: read at 38.3 µM for the half of the compounds with a filed dose; 0% is about no effect
Pf growth 48h: Primary qHTS for delayed death inhibitors of the malarial parasite plastid, 48 hour incubation; actives 5.9% (n = 310,000); Potency, µM (top dose mostly 28.7 µM), inactives show at the top dose activity change, negative = inhibition, most hits filed as inhibitors; P. falciparum luciferase growth in erythrocytes, 48 h; also: potency is read from the fitted curve at half-maximal effect; % is scaled to controls: 0 for no effect and ±100 for the full control effect
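Erythrocytes infected with P. falciparum carrying an integrated firefly luciferase reporter (2% hematocrit, 0.1% parasitemia final) were exposed to compounds in RPMI 1640 with 0.5% Albumax at 37 C, 5% CO2. Growth inhibition was scored as reduced luminescence.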
Pf growth 96h: Primary qHTS for delayed death inhibitors of the malarial parasite plastid, 96 hour incubation. P. falciparum luciferase reporter growth, 96 h. Potency, µM (titrated, usually from 28.7 µM), inactives show at the top dose activity change, negative = inhibition, usual class: inhibitors. actives 6.9% (n = 320,000); also: potency is read from the fitted curve at half-maximal effect; % is scaled to controls: 0 for no effect and ±100 for the full control effect
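Delayed-death screen, second-generation endpoint: infected erythrocytes, 2% hematocrit, 0.05% parasitemia final; 96 hours at 37 C, 5% CO2; luciferase detection reagent; luminescence decrease equals reduced growth.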
Shiga inhibitor: A qHTS for Small Molecule Inhibitors of Shiga Toxin; Vero cells, Shiga toxin protein synthesis inhibition reporter; inhibition, % at 38.7 µM; actives 9.2% (n = 290,000); AID 2315, 2010; in the data active = inhibition mostly above about 28%, no sharp cut-off; inactive = mostly below about 43%; also: 0% is about no effect
HCV inh: qHTS Assay for Inhibitors of Hepatitis C Virus (HCV). Huh7.5.1 HCVcc-Cre infection, luciferase reporter, 44 h. Potency, µM (series often up to 41.8 µM), without a hit: top-dose activity change, negative = inhibition, hits mostly inhibitors. actives 3.4% (n = 340,000). AID 651820, 2012; also: potency is read from the fitted curve at half-maximal effect; % is scaled to controls: 0 for no effect and ±100 for the full control effect
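Luciferase read-out (15 sec integration) after a 15 min room-temperature substrate step quantifies HCVcc-Cre infection. Cells, 1,000 per well, had compound added 4 h post-plating, then virus at ~0.5 moi, and were cultured 44 h.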
AMA1 RON2 block: qHTS for Inhibitors of AMA1-RON; Towards Development of Antimalarial Drug Lead: Primary Screen; Plasmodium falciparum AMA1 (3D7) - RON2 peptide interaction; AlphaScreen AMA1-biotinylated RON2 peptide binding; Potency, µM (highest dose often 58.2 µM), for the others: at the top dose activity change, negative = inhibition, actives largely listed as inhibitors; actives 0.2% (n = 360,000);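 also: potency is read from the fitted curve at half-maximal effect; 0% = vehicle wells and -100% = peptide control; nearly all actives have a fitted effect of over 45% in size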
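AMA1 (3D7) with his tag at 25 nM final met compounds first, then biotinylated RON2 peptide at 25 nM; detection used donor plus acceptor beads, 10 µg/mL apiece, read by AlphaScreen after 30 min at room temperature.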
* hit, by the source's call; ? = inconclusive; · = not tested or not shown; + = active, no number; [ ] = dose if it differs, or a comment. Sampled rows, rich in hits. Any-hit rate of the full collection: about 21%. Unless noted, calls follow the shape of the dose curve; as a rule, active = well fitted curve in the direction sought with a large enough effect; inconclusive = small, poorly fitted or top-dose-only effect, or another doubt; inactive = no such curve, though single readings can be large; an effect the other way counts as inactive or inconclusive.

SMILES	CHX counter	Pf growth 48h	Pf growth 96h	Shiga inhibitor	HCV inh	AMA1 RON2 block
O=C(CCNC(=O)c1ccc([N+](=O)[O-])cc1)NC1CCCCCC1	·	-13.9%	-5.1%	·	12.7%	-8.6%
Cn1c(=O)c2c(nc(NCC(O)CO)n2CCc2ccccc2)n(C)c1=O (stereo not given)	-1.7	-1.8%	?	14.5	6.6%	5.3%
CCN1CCN(CCCN(Cc2ccco2)C(=S)Nc2ccccc2Cl)CC1	-7.4	33.7%	1.85µM*	-6.3	?	-9.2%
c1ccc(COc2ccc(-c3sc(Nc4ccccc4)n[n+]3-c3ccccc3)cc2)cc1	20.1*	?	?	34.7*	·	·
O=c1oc2c(CN3CCOCC3)c(O)ccc2c2ccccc12	44.4*	?	?	47.0	?	9.9%
COc1cc(N2C(=O)C=CC2=O)c(OC)cc1Cl	21.6	?	?	4.2	?	-7.3%
CCOc1ccc(N(CC(=O)Nc2ccccc2)S(C)(=O)=O)cc1	18.6*	41.2%	3.5%	50.2*	3.3%	-11.5%
N/C(=N\N=C/c1ccc(Br)cc1)N/N=C\c1ccc(Br)cc1	7.9	?	32.3%	-26.5	?	-7.0%
CC(=O)Nc1nc2[nH]ccc2c(=O)[nH]1	·	·	·	·	·	19.0%
COc1ccc(-c2nc(NC(=O)Cn3ccc(C(F)(F)F)n3)sc2C)cc1	-2.6	·	13.1µM*	-6.1	?	-4.8%
Cc1ccc(C)c(SCC(=O)c2ccc[nH]2)c1	41.9*	21.5%	21.1%	56.5*	-5.8%	-11.1%
CC(C)OCCCNC(=O)CN1C(=O)c2cccc3cccc1c23	1.0	-14.0%	-27.1%	-1.8	7.2%	-12.1%
Cc1ccc(CNC(=O)C2CCN(S(=O)(=O)c3ccc4c(c3)CC(C)N4C(=O)C3CC3)CC2)cc1 (stereo not given)	3.3	0.0%	-2.6%	0.8	?	-13.0%
CC(C)CCN(Cc1ccco1)S(=O)(=O)c1ccc(-c2ccc(=O)[nH]n2)s1	-2.0	-6.1%	11.4%	4.4	?	-7.7%
Cc1cc(C(=O)N2CCC2(C)C(=O)NS(=O)(=O)c2cccc(OC(F)F)c2)nn1C (stereo not given)	·	·	·	·	·	18.6%
CCn1c(SCC(=O)NC2CCCCC2)nnc1-c1ccccc1F	-5.5	-15.0%	?	2.5	-5.1%	2.9%
CN1CCN(S(=O)(=O)c2ccc(NC(=O)c3ccc(F)cc3Cl)cc2)CC1	-1.9	36.8%	?	-2.2	-8.3%	-12.1%
O=C(Nc1ccc(N2CCCC2)c(Cl)c1)c1ccc([N+](=O)[O-])o1	89.9*	?	?	+	?	?
COC(=O)CN1C(=S)N(c2ccc(OC)cc2)C(=O)/C1=C/c1ccc(N2CCOCC2)cc1	0.5	?	-1.4%	16.4	-5.5%	-18.0%
COc1ccc(Nc2ccc(Nc3ccc(OC)cc3)nn2)cc1	1.3	7.8%	-9.8%	-2.3	6.6%	-11.9%
O=[N+]([O-])c1cccc(-c2ccc(C(=S)N3CCN(c4ccccc4)CC3)o2)c1	2.0	6.5%	5.7%	-2.7	-26.3%	?
COC(=O)CN1C(=S)N(c2ccc(OC)cc2)C(=O)/C1=C/c1ccc(OC)cc1	6.5	11.7µM*	-0.9%	-13.6	-7.3%	?
Cc1ccc(NC(=O)c2c(O)c3ccccc3n(C)c2=O)nc1	28.9	133.9%	33.8%	31.0	?	1.9%
Cc1ccc(C(=O)Nc2ccc3ccccc3n2)cc1	41.4*	175.8%	410.9%	42.3*	-12.4%	-1.8%
CCc1c(C)[nH]c2ccccc2c1=O	-2.9	1.65µM*	101.7%	-19.9	-22.7%	-0.1%
SMILES	CHX counter	Pf growth 48h	Pf growth 96h	Shiga inhibitor	HCV inh	AMA1 RON2 block
COc1ccc(C(C)=O)cc1Cn1c(C)c(C(=O)NCCC#N)sc1=O	·	·	·	·	·	2.8%
CC(=O)Nc1ccc(N2CCN(Cc3ccccc3F)CC2)cc1	-2.0	-18.4%	·	-4.4	31.9%	0.0%
CCN1CCN(CCNC(=O)c2ccc(/C=C3/Sc4ccccc4N(Cc4cccc(Cl)c4)C3=O)cc2)CC1	-9.7	?	?	-32.1	11.2µM*	?
COc1ccccc1NS(=O)(=O)c1cccc(NC(=O)c2sc3ccccc3c2Cl)c1	11.3	11.7µM*	-20.0%	20.6	?	-0.9%
COC(=O)c1ccc(CSc2nc3ccccc3c(=O)n2-c2ccc(OC)c(OC)c2)o1	-3.2	8.28µM*	·	-17.6	10µM*	-13.3%
C=C(C)CNC(=S)N/N=C(\C)c1ccc(-n2ccnc2)cc1	-3.2	·	5.86µM*	-10.2	1.3%	14.2%
C=CCOC(=O)/C(=C\C=C\c1ccccc1)NC(=O)c1ccccc1	17.9*	14.7%	?	22.4	-15.2%	-1.6%
COc1ccc(-c2cc(C)no2)cc1S(=O)(=O)Nc1ccccc1	-2.5	?	?	11.1	?	-1.1%
CCC(=O)Nc1cccc(C(=O)c2ccc(C)c(C)c2)c1	8.0	3.4%	?	16.2	?	-3.2%
Cc1c(OCC(=O)NCCN2CCOCC2)ccc2c(-c3ccccc3)cc(=O)oc12	-3.2	-0.4%	-13.8%	0.3	2.2%	2.0%
CCc1ccc(NC(=O)c2sc3nc(C)nc(N4CCN(c5ccccn5)CC4)c3c2C)cc1	-1.9	-7.0%	3.1%	2.4	1.2%	-5.8%
O=C(Nc1cccc(Cl)c1)c1cnn2cccnc12	38.4*	317.0%	·	+	11.4%	-1.4%
Cc1ccc2nc(/C(C#N)=C/c3ccc(O)c(O)c3)[nH]c2c1	59.7*	?	-2.3%	91.8*	?	48.3%
CN1C(=O)CCC1c1cccnc1 (stereo not given)	·	-5.1%	1.07µM*	·	·	·
CCOC(=O)c1ccc(NS(=O)(=O)c2c(N)n(C)c(=O)n(C)c2=O)cc1	·	·	·	·	10µM*	0.0%
CC[C@H](C)[C@H](NC(=O)CNC(=O)[C@H](CCCNC(=N)N)NC(=O)[C@H](CO)NC(=O)[C@H](C)NC(=O)[C@H](Cc1ccc(O)cc1)NC(=O)[C@H](Cc1c[nH]c2ccccc12)NC(=O)[C@H](C)NC(=O)[C@@H]1CCCN1C(=O)[C@H](CC(N)=O)NC(=O)[C@@H](NC(=O)[C@H](CC(=O)O)NC(=O)[C@@H]1CCCN1C(=O)[C@@H](NC(=O)[C@H](CCCNC(=N)N)NC(=O)[C@@H](NC(=O)[C@H](CCC(=O)O)NC(=O)[C@H](CCSC)NC(=O)[C@H](CO)NC(=O)[C@H](Cc1cnc[nH]1)NC(=O)[C@H](CCCNC(=N)N)NC(=O)[C@H](Cc1cnc[nH]1)NC(=O)[C@@H](NC(=O)[C@H](CCCNC(=N)N)NC(=O)[C@@H](N)CO)[C@@H](C)O)[C@@H](C)CC)[C@@H](C)O)[C@@H](C)CC)C(=O)N[C@@H](CCCNC(=N)N)C(=O)N1CCC[C@H]1C(=O)N[C@H](C(=O)NCC(=O)N[C@@H](CCCNC(=N)N)C(=O)N[C@@H](Cc1ccccc1)C(N)=O)C(C)C	-8.6	·	·	-2.3	·	·
O=C(Nc1cc2c(cc1Cl)-c1ccc([N+](=O)[O-])cc1C2=NO)C(F)(F)F	·	·	·	·	?	-8.3%
c1ccc(-c2n[nH]c3c2oc2ccccc23)cc1	53.0*	·	·	72.2*	·	·
CCS(=O)(=O)N1CCN(c2ccnc3cc(Cl)ccc23)CC1	-0.7	11.7µM*	10.4µM*	-5.0	-18.6%	-13.7%
